The text below walks through data of the supplement of paper PMC3558484.

For this test, the system named is H1 OCT4-GFP hESC. Kind of test: survival Z score in repeat assay, Calcein AM perimeter-filtered objects (vs plate mean) (Z score (SD)); higher = more surviving cells, active = 3 or more. The following applies: 10 µM, 2 days, cells per well: 1500, rescreen. The protocol: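 Top perimeter-filtered hits were cherry-picked and rescreened in the same Calcein AM assay (H1 OCT4-GFP hESCs, 1500 cells/well, 10 µM, 2 days, objects with perimeter ≥100 µm). Results are per-plate Z scores; a hit is Z ≥3.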
Consider `O=S(=O)(c1cccc2cnccc12)N1CCCNCC1`, for which the “survival Z score in repeat assay” value was 4.63 (active). The result for `CC(N/C(=N\C#N)Nc1ccncc1)C(C)(C)C` (configuration not stated) [Pinacidil] reads 0.345 (inactive).
